TRHR PAM: qHTS for Small Molecule Agonists and Allosteric Enhancers of Human TRH Receptor: Primary Screen for Enhancers. enhancement, % at 2 µM. Thyrotropin-releasing hormone receptor (Homo sapiens), P34981. TRHR cells, fluo-8 calcium fluorescence, EC20 TRH enhancement. 360,000 compounds, 0.66% hits; in the data active means enhancement above about 30%; further: 0% is about no effect
Target sequence (P34981 whole entry, looked up): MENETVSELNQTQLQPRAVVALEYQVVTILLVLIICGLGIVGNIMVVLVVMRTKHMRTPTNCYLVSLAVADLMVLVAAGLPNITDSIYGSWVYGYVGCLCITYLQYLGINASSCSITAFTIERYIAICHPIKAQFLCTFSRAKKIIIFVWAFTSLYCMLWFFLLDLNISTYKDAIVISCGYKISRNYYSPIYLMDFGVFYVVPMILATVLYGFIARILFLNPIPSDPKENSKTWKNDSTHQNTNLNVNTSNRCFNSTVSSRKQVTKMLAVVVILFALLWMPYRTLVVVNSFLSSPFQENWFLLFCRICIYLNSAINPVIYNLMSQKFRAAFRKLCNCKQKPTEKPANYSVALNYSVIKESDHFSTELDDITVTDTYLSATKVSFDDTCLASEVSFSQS
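TRHR-expressing cells loaded with fluo-8 calcium dye were read kinetically (ex 480/em 530) during compound addition, then stimulated with an EC20 of TRH (10 nM final). Enhancement of the Gq-mediated intracellular calcium response was scored.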
D1 antagonist: Antagonist of Human D 1 Dopamine Receptor: qHTS | D(1A) dopamine receptor (Homo sapiens), P21728 | HEK293 TREx D1 cells, calcium flux, dopamine EC80; active compounds read low | activity change, negative = inhibition, % at 10 µM | 360,000 compounds, 3.2% hits; in the data active means activity change below about -30%; further: on the % scale 0 is the no-effect control and ±100 the full control effect
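HEK293 T-REx cells expressing inducible, force-coupled D1 receptor; no-wash Ca dye, 30–90 min RT. Cmpd → 180 s read at 1 Hz → EC80 DA → 180 s read.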
GRP78 ERSR act: qHTS for Inducers of the Endoplasmic Reticulum Stress Response (ERSR) in Human Glioma: qHTS | U87-MG GRP78 promoter luciferase reporter, 16 h | Potency, µM, inactives show at the highest dose activation, usual class: activators | 420,000 compounds, 0.02% hits | AID 602332, 2012; active means well fitted activation curve with a large enough effect; inconclusive means small, poorly fitted or top-dose-only effect; inactive means no such curve, though single readings can be large or run the other way; further: potency means the concentration at half of the fitted maximal effect; series mostly up to about 76 µM; % of control where 0% means no effect; nearly all actives have a fitted effect of over 35% in size
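Stably transfected U87-MG human glioma cells carrying a GRP78-based luminescent sensor were seeded at 1000 cells/well, pin-dosed with compounds and incubated 16 h. Luciferase reagent was then added, and end-point luminescence was read after 10 min at room temperature.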
TRHR ag: qHTS for Small Molecule Agonists and Allosteric Enhancers of Human TRH Receptor: Primary Screen for Agonists | Thyrotropin-releasing hormone receptor (Homo sapiens), P34981 | TRHR cells, calcium flux fluo-8, FDSS agonist mode | activation, % at 2 µM | 360,000 compounds, 0.18% hits | AID 493084, 2011; further: 0% is about no effect
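Fluo-8-loaded TRHR cells; 10 s baseline, compound added, kinetic Ca2+ fluorescence read 1/s, agonist mode.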
D1 agonist: Allosteric Agonists of the Human D1 Dopamine Receptor: qHTS | D(1A) dopamine receptor (Homo sapiens), P21728 | HEK293 T-REx D1 cells, calcium flux, agonist mode | activation, % at 2 µM | 360,000 compounds, 1% hits | AID 504660, 2011; further: 0% is about no effect
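Tetracycline-induced HEK293 TREx D1 cells, force-coupled to calcium signalling, were dye-loaded with a no-wash calcium kit. Compound was pin-added after a 10 s baseline. Fluorescence was read kinetically at 1 cycle/s for 180 s, with calcium rises flagged as agonism.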
D1 potentiator: Potentiators of Human D1 Dopamine Receptor: qHTS | D(1A) dopamine receptor (Homo sapiens), P21728 | HEK293 TREx D1 cells, calcium flux, dopamine EC20 potentiation | potentiation, % at 10 µM | 360,000 compounds, 0.036% hits | AID 504651, 2011; in the data active means potentiation above about 30%; further: 0% is about no effect
* = called active by the depositor; ? = inconclusive; . = no result given. The list is not random: actives were taken first. Their share in the collection is about 4%. Unless noted, no stated cut-off is given here; in the data, active means activation above about 30%; inactive means the rest.

SMILES | TRHR PAM | D1 antagonist | GRP78 ERSR act | TRHR ag | D1 agonist | D1 potentiator
COc1ccc(NC(C)=O)cc1NC(=O)c1cccn(Cc2ccccc2)c1=O | 0 | 22 | -2% | 0 | -1 | -2
Nc1c(C(=O)NCCN2CCOCC2)c2nc3ccccc3nc2n1Cc1ccco1 | -4 | -42* | 0% | 2 | 4 | -3
COc1ccc(C[C@@H]2c3cc(O)c(OC)cc3CCN2C)cc1O | -7 | -88* | 0% | 0 | 0 | -11
Cc1ccc(NP(=O)(Oc2ccccc2)Oc2ccccc2)cc1 | . | . | -2% | . | . | .
O=c1oc2ccccc2c(O)c1C(c1ccccn1)c1c(O)c2ccccc2oc1=O | 4 | 15 | -6% | 0 | 2 | 2
Cc1ccc(N2C(=O)NC(=O)/C(=C\c3cn(CC(=O)O)c4ccccc34)C2=O)cc1 | -2 | -7 | -2% | 0 | -3 | 2
CN1C(=O)C(=Cc2ccc(N3CCCCCC3)o2)C(=O)N(C)C1=S | 8 | 4 | 2% | 25 | 27 | 1
CC(C)Sc1nnc([C@@H](N)Cc2ccccc2)o1 | 10 | -11 | 0% | -1 | 75* | -2
COc1ccc(NC(=O)c2cccn(Cc3ccc(Cl)cc3)c2=O)c(OC)c1 | -2 | -40* | -4% | 2 | 2 | 0
COc1cccc(C(=O)C2CCCN(Cc3ccc4nonc4c3)C2)c1 (stereo unspecified) | 19 | -9 | -3% | 0 | 2 | 0
OC(CNC1CCCCCCC1)c1ccccc1 (stereo unspecified) | 1 | -4 | . | 0 | 5 | 6
CCCCP(=O)(O)CCC(=O)O | 4 | -2 | -4% | 1 | 2 | -4
O=C(Cn1nc(-c2ccc(Cl)cc2)ccc1=O)N1CCC2(CC1)OCCO2 | -5 | -35* | -1% | -1 | -2 | -7
O=C(Nc1ccccc1F)OC1CN2CCC1CC2 (stereo unspecified) | 4 | 7 | -4% | 0 | 2 | 2
Nc1ccc2ccc3cccc[n+]3c2c1 | 9 | -26 | 0% | 65* | 131* | 12
Cc1ccc(OCC(=O)N2CCN(Cc3ccc4c(c3)OCO4)CC2)cc1C | -3 | 0 | -4% | 0 | 1 | -3
N#CCN1CCN(c2ccc(C(F)(F)F)cc2)CC1 | 15 | -50* | -6% | 0 | 1 | -9
Clc1ccc2c(c1)C(c1ccccc1Cl)=NCc1nnc(N3CCN(CCSc4ccccc4)CC3)n1-2 | -9 | -1 | 1% | -1 | 7 | 2
CC1=NN(c2ccccc2)C(=O)C1/C=C1\C(=O)NC(=O)N(c2cc(C)cc(C)c2)C1=O (stereo unspecified) | 6 | 6 | 1% | -1 | 1 | 6
Cc1ccccc1N1C(=O)NC(=O)/C(=C/c2ccc(N3CCOCC3)o2)C1=O | -5 | -1 | -10% | 8 | 14 | -1
C=CCc1ccc2c(c1)OCO2 | . | . | -6% | . | . | .
NCCc1c[nH]c2ccc(F)cc12 | -2 | -30* | . | 0 | 1 | -3
CC(C)NC(C)C | . | . | -4% | . | . | .
CNS(=O)(=O)c1ccc(N=Cc2c(O)n(-c3ccccc3)c(=O)[nH]c2=O)cc1 | 11 | -5 | -3% | 1 | 1 | 1
Fc1ccc(CCNCc2ccc(Cl)c(Cl)c2)cc1 | 3 | -15 | -1% | 1 | 10 | -2
SMILES | TRHR PAM | D1 antagonist | GRP78 ERSR act | TRHR ag | D1 agonist | D1 potentiator
CN1C(CC(O)c2ccccc2)CCCC1CC(O)c1ccccc1 (stereo unspecified) | 11 | -45* | 0% | 0 | 3 | -7
CCc1ccc(CNCCc2ccc(F)cc2)cc1 | 10 | -11 | -5% | -1 | 62* | -7
CC(=NCCC(c1ccccc1)c1ccccc1)c1c(O)n(C)c(=O)n(C)c1=O | 2 | -6 | -4% | 1 | 1 | 3
CN(C)CCOC(=O)c1cn(Cc2ccccc2)c2ccccc12 | -4 | 11 | -6% | 3 | 18 | -8
O=C1NC(=O)N(Cc2ccccc2)C(=O)/C1=C\c1ccco1 | 3 | -32* | -1% | 7 | 3 | -1
COc1cc2c(cc1OC)CC[N+](C)=C2 | 2 | -15 | -3% | 0 | -4 | 0
CN1CCc2cccc(Cl)c2CC1 | 0 | -64* | -1% | 1 | 0 | -7
O=C1NC(=O)C(=C/C=C/c2coc3ccc(Br)cc3c2=O)C(=O)N1 | 10 | 1 | . | 41* | 83* | -2
CN(C)c1ccc(C=C(C#N)C#N)cc1 | 1 | -20 | -2% | 7 | 21 | -3
CCC(=NCCCN(CC)CC)c1c(O)n(-c2ccccc2)c(=O)[nH]c1=O | -2 | -33* | -5% | 0 | 1 | -2
CCN(CC)c1ccc(/C=C2/C(=O)NC(=O)N(CC3CCCO3)C2=O)cc1 (stereo unspecified) | -5 | -4 | -2% | 0 | 1 | 4
O=c1[nH]c(=S)n(-c2ccccc2)c(O)c1C=NCc1ccccn1 | -4 | -44* | -4% | -2 | 3 | -1
CCOC(=O)C1=C(C)OC(N)=C(C#N)C12C(=O)Nc1ccc(C)cc12 (stereo unspecified) | 2 | 5 | -4% | 2 | 3 | -4
O=C(c1ccc(Cl)cc1)C1CCCN(Cc2ccc3c(c2)OCCO3)C1 (stereo unspecified) | -3 | 3 | 0% | 0 | 4 | 0
NCC(O)c1cc(O)c(O)cc1F (stereo unspecified) | -4 | -85* | -2% | 1 | 37* | -6
COCCCNC(=O)c1c(NC(=O)c2ccccc2Cl)n(Cc2ccccc2)c2nc3ccccc3nc12 | -6 | 2 | -4% | 9 | 40* | -3
Cc1cccc(-n2c(O)c(/C=C/C=Nc3ccccc3)c(=O)[nH]c2=O)c1 | -2 | -1 | -5% | 19 | 34* | 2
CC1(C)CN=C(Nc2ccc(F)c(Cl)c2)S1 | -2 | 2 | 4% | 5 | 34* | 5
CCN(CC)c1ccc(CNCCc2ccc(F)cc2)cc1 | 1 | 4 | -3% | 1 | 64* | 1
